{
  "source": "PubChem BioAssay (NCATS)",
  "key": {"[1]": {"target": "Androgen receptor (Homo sapiens) (UniProt P10275)", "sequence (P10275 whole entry, looked up)": "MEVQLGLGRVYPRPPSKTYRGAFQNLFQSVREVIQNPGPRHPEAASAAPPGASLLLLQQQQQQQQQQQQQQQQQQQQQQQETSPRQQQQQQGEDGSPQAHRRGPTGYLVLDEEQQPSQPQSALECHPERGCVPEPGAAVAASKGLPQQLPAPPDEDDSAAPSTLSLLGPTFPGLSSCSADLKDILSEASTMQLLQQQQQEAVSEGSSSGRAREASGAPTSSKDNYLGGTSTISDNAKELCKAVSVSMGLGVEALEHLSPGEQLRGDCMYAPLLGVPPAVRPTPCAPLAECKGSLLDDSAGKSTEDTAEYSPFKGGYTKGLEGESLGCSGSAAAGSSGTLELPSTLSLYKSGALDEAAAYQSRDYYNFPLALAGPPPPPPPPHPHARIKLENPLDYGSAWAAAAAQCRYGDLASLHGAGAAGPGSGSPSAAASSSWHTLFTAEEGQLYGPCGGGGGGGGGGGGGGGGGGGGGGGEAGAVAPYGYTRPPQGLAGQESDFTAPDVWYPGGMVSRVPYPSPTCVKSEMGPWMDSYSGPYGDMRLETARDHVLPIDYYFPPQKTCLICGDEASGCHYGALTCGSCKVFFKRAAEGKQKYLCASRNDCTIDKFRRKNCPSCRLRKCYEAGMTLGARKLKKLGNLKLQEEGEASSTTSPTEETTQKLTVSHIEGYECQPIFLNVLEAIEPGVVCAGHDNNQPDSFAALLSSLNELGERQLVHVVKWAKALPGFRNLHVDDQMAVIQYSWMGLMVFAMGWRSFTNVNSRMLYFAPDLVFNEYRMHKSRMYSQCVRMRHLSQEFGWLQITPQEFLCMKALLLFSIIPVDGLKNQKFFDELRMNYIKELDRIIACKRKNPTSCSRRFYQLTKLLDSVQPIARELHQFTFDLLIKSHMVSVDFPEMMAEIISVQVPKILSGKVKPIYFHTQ", "assay": "qHTS assay for small molecule antagonists of androgen receptor signaling (AID 588516; active means well fitted curve in the direction sought with a large enough effect in the signal ratio, with a control signal flat, not every such curve was filed as active; the % refers to the signal ratio; further: potency means the concentration at half of the fitted maximal effect)", "details": "AR-UAS-bla HEK293, beta-lactamase ratio, antagonist mode, 16 h", "procedure,_shortened": "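Antagonist-mode qHTS: inhibition of R1881 (10 nM)-driven beta-lactamase expression in GripTite HEK 293 cells is measured after 16 h; values are Hill-derived IC50s normalized between R1881 and DMSO wells.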"}, "[2]": {"target": "Bile acid receptor (Homo sapiens) (UniProt Q96RI1)", "sequence (Q96RI1 whole entry, looked up)": "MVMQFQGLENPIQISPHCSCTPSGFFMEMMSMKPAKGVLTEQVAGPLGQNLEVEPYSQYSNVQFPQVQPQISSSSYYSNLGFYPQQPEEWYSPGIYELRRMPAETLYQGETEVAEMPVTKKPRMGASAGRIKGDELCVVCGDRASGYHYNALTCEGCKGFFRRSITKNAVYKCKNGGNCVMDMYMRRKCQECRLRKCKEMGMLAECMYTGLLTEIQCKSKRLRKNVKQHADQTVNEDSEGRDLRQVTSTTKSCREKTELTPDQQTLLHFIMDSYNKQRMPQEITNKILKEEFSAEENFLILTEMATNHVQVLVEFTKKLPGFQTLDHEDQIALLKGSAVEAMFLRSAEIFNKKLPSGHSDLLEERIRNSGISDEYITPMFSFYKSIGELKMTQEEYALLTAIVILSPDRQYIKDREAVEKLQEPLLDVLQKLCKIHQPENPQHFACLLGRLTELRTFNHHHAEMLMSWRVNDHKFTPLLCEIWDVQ", "assay": "qHTS assay for small molecule antagonists of farnesoid X receptor signaling (AID 588526); further: potency means the concentration at half of the fitted maximal effect", "details": "HEK293T FXR-UAS-bla, beta-lactamase ratio, antagonist mode; series mostly up to 76.7 µM", "procedure,_shortened": "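Beta-lactamase reporter antagonist mode: HEK293T FXR-UAS-bla cells, titrated compound, CDCA stimulation, 16 h 37 C, CCF4 dye 2 h RT. Data normalized to CDCA 50 uM and DMSO; Hill-fit IC50.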"}, "[3]": {"target": "Glucocorticoid receptor (Homo sapiens) (UniProt P04150)", "sequence (P04150 whole entry, looked up)": "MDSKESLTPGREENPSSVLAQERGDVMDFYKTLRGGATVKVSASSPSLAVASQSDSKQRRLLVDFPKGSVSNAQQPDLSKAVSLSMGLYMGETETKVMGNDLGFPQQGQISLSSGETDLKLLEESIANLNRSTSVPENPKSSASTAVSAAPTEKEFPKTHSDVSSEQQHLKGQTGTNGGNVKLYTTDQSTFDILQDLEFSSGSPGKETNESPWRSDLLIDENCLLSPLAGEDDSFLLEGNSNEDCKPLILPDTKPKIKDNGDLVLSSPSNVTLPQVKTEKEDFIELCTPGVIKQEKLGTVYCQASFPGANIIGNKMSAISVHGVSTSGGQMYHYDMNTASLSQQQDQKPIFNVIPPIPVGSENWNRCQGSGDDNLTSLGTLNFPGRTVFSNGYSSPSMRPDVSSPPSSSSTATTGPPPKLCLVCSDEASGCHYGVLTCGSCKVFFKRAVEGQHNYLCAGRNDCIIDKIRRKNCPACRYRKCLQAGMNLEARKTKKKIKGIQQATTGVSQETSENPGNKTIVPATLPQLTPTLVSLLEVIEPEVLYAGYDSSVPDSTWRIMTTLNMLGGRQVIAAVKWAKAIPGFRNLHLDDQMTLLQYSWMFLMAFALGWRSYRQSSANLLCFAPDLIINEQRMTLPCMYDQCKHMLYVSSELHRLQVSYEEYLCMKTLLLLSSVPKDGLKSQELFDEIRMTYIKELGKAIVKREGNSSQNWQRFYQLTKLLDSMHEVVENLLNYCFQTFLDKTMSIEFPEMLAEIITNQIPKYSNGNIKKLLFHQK", "assay": "qHTS assay for small molecule agonists of glucocorticoid receptor signaling (AID 588532; active means well fitted curve in the direction sought with a large enough effect in the signal ratio, with a control signal flat; the % refers to the signal ratio)", "details": "HeLa MMTV-bla, beta-lactamase ratio, agonist, 18 h; stronger effect = higher value; percent of dexamethasone control, DMSO zero", "procedure,_shortened": "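Agonist-mode qHTS: GRE-driven beta-lactamase in HeLa cells exposed 18 h to titrated compounds (up to 92 uM), then CCF4 ratio read after 2 h at RT; Hill-fitted EC50, efficacy relative to 0.1 uM dexamethasone.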"}, "[4]": {"target": "Vitamin D3 receptor (Homo sapiens) (UniProt P11473)", "sequence (P11473 whole entry, looked up)": "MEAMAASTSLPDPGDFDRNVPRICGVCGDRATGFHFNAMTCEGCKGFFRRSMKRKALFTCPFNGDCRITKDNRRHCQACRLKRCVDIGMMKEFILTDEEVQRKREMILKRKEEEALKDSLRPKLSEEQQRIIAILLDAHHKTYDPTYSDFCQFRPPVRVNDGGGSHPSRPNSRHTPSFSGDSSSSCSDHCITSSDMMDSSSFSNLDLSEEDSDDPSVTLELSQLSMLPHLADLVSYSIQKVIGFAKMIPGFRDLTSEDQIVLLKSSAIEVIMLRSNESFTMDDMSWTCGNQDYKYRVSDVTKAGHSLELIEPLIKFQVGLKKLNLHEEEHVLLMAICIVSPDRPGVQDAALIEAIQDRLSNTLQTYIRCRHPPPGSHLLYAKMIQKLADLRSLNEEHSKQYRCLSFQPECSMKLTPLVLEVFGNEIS", "assay": "qHTS assay for small molecule agonists of vitamin D receptor signaling (AID 588543)", "details": "HEK293T VDR-UAS-bla, beta-lactamase ratio, 16 h; series mostly up to 76.8 µM", "procedure,_shortened": "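qHTS in agonist mode: compound titrations stimulate a VDR-driven β-lactamase reporter in HEK293T cells over 16 h at 37 °C. Response normalized to 50 nM 1α,25-dihydroxyvitamin D3 = 100%, DMSO = 0%; Hill fitting gives EC50 and maximal response.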"}, "[5]": {"target": "Glucocorticoid receptor (Homo sapiens) (UniProt P04150)", "assay": "qHTS assay for small molecule antagonists of glucocorticoid receptor signaling (AID 588533; active means well fitted inhibition curve with a large enough effect in the signal ratio, with a control signal flat, not every such curve was filed as active; the % refers to the signal ratio; further: potency means the concentration at half of the fitted maximal effect)", "details": "HeLa MMTV-bla, GRE beta-lactamase ratio, antagonist mode, 18 h; series mostly up to 76.8 µM", "procedure,_shortened": "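Antagonist-mode qHTS: compound titrations added to GRE-bla HeLa cells, then dexamethasone 2 nM final; 18 h, 37 C. CCF4 FRET fluorescence normalized to dexamethasone and DMSO; IC50 from Hill fit.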"}, "[6]": {"assay": "qHTS assay for small molecule antagonists of peroxisome proliferator-activated receptor delta signaling (AID 588535; active means well fitted inhibition curve with a large enough effect in the signal ratio, with a control signal flat, not every such curve was filed as active; the % refers to the signal ratio;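 on max response: cells co-treated with a PPAR-delta agonist as stimulator during compound exposure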)", "details": "HEK293T PPARd-UAS-bla, beta-lactamase FRET ratio, 18 h; 460 nm channel", "procedure,_shortened": "(§1)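 Cell-based beta-lactamase assay in antagonist mode: 4000 HEK293T PPAR-delta-UAS-bla cells per well, 5 hr preincubation then 18 hr compound incubation at 37 C. IC50 obtained by Hill equation fitting.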"}, "[7]": {"target": "Peroxisome proliferator-activated receptor delta (Homo sapiens) (UniProt Q03181)", "sequence (Q03181 whole entry, looked up)": "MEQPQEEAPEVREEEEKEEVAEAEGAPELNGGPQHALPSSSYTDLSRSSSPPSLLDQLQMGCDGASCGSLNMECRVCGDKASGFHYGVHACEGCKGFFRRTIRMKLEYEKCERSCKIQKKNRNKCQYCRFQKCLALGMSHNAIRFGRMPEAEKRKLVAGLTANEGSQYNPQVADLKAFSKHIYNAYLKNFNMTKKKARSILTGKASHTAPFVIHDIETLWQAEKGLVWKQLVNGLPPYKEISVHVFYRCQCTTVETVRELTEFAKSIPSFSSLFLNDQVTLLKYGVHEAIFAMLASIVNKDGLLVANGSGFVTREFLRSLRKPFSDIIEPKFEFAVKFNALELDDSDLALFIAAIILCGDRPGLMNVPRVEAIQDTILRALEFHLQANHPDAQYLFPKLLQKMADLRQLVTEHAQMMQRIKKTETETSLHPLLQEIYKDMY", "assay": "qHTS assay for small molecule antagonists of peroxisome proliferator-activated receptor delta signaling (AID 588535)", "details": "HEK293T PPARd-UAS-bla, beta-lactamase FRET ratio, 18 h; series mostly up to 76.7 µM", "procedure,_shortened": "as §1"}, "[8]": {"target": "Peroxisome proliferator-activated receptor gamma (Homo sapiens) (UniProt P37231)", "sequence (P37231 whole entry, looked up)": "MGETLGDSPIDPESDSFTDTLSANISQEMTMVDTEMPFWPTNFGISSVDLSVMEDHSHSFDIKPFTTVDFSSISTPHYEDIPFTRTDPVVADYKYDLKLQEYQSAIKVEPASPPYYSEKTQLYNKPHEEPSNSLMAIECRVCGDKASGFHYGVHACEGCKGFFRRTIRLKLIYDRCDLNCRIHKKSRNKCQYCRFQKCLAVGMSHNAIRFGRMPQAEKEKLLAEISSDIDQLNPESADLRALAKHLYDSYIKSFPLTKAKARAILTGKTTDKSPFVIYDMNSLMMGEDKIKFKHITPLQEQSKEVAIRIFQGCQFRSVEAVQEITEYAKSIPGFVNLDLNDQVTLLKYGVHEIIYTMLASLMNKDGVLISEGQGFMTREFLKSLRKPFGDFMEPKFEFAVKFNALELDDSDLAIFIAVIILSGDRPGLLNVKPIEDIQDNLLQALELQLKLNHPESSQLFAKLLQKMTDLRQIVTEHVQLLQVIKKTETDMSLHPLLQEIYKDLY", "assay": "qHTS assay for small molecule agonists of peroxisome proliferator-activated receptor gamma signaling (AID 588536; active means well fitted curve in the direction sought with a large enough effect in the signal ratio, with a control signal flat, not every such curve was filed as active; the % refers to the signal ratio)", "details": "HEK293 PPARg-UAS-bla, beta-lactamase ratio, 16 h, percent of rosiglitazone response, DMSO as zero; series mostly up to 76.7 µM", "procedure,_shortened": "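HEK293 UAS-bla reporter line, 1% charcoal/dextran FBS; titration, 16 h, 37 C; CCF4 loading 2 h RT; fluorescence 460/530 nm. Normalized to rosiglitazone 2 uM = 100%, DMSO = 0%.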"}, "[9]": {"target": "Vitamin D3 receptor (Homo sapiens) (UniProt P11473)", "assay": "qHTS assay for small molecule antagonists of vitamin D receptor signaling (AID 588541)", "details": "HEK293T VDR-UAS-bla, beta-lactamase ratio, antagonist mode; series mostly up to 76.7 µM", "procedure,_shortened": "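Antagonist-mode beta-lactamase reporter assay: HEK293T VDR-UAS-bla cells were exposed to titrated compound alongside 1-alpha,25-dihydroxyvitamin D3 at 3 nM final for 16 h. Values were normalized to the 50 nM agonist control and DMSO basal, with IC50 and efficacy from Hill equation fits.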"}, "[10]": {"target": "Peroxisome proliferator-activated receptor gamma (Homo sapiens) (UniProt P37231)", "assay": "qHTS assay for small molecule antagonists of peroxisome proliferator-activated receptor gamma signaling (AID 588537; active means well fitted inhibition curve with a large enough effect in the signal ratio, with a control signal flat, not every such curve was filed as active; the % refers to the signal ratio)", "details": "HEK293 PPARg-UAS-bla, beta-lactamase ratio, antagonist mode; series mostly up to 76.8 µM", "procedure,_shortened": "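Inhibitors of agonist-stimulated UAS-bla reporter activity were sought in HEK293 cells; rosiglitazone (50 nM) defined full signal and DMSO baseline. Curves fitted to Hill model gave IC50 and efficacy.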"}},
  "note": "Results filed as inconclusive are left out. A call without a number means that no potency is given here. Active and inactive are the calls of the source. Unless noted, the call rests on the fitted dose curve.",
  "data": [
    {"smiles": "CC(C=CC1=C(C)CCCC1(C)C)=CC=CC(C)=CC(=O)Nc1ccc(O)cc1", "values": [
      {"measurement": "Potency", "setting": "[1]", "value": "35.5 µM (active)"},
      {"measurement": "Potency", "setting": "[2]", "value": "39.8 µM (active)"},
      {"measurement": "activation", "setting": "[3]", "value": "5.23% (inactive)"},
      {"measurement": "outcome", "setting": "[4]", "value": "inactive"}
    ]},
    {"smiles": "C[C@]12CC[C@@H]3c4ccc(O)cc4CC[C@H]3[C@H]1CC[C@H]2O", "values": [
      {"measurement": "activation", "setting": "[3]", "value": "-15.8% (inactive)"},
      {"measurement": "Potency", "setting": "[5]", "value": "15.8 µM (active)"},
      {"measurement": "max response", "setting": "[6]", "value": -15.7, "unit": "%"},
      {"measurement": "outcome", "setting": "[7]", "value": "inactive"},
      {"measurement": "outcome", "setting": "[8]", "value": "inactive"},
      {"measurement": "outcome", "setting": "[9]", "value": "inactive"},
      {"measurement": "outcome", "setting": "[4]", "value": "inactive"}
    ]},
    {"smiles": "Cc1cc(O)c2c(c1)C(=O)c1cccc(O)c1C2=O", "values": [
      {"measurement": "Potency", "setting": "[2]", "value": "inactive"},
      {"measurement": "Potency", "setting": "[5]", "value": "inactive"},
      {"measurement": "max response", "setting": "[6]", "value": -38.7, "unit": "%"},
      {"measurement": "outcome", "setting": "[7]", "value": "inactive"},
      {"measurement": "outcome", "setting": "[8]", "value": "inactive"},
      {"measurement": "outcome", "setting": "[10]", "value": "inactive"},
      {"measurement": "outcome", "setting": "[9]", "value": "inactive"},
      {"measurement": "outcome", "setting": "[4]", "value": "inactive"}
    ]},
    {"smiles": "OC[C@@H](O)[C@@H](O)[C@H](O)[C@@H](O)CO", "values": [
      {"measurement": "outcome", "setting": "[8]", "value": "inactive"},
      {"measurement": "outcome", "setting": "[9]", "value": "inactive"},
      {"measurement": "outcome", "setting": "[4]", "value": "inactive"}
    ]},
    {"smiles": "O=C1c2cccc(O)c2C(=O)c2c(O)cc(CO)cc21", "values": [
      {"measurement": "Potency", "setting": "[2]", "value": "inactive"},
      {"measurement": "activation", "setting": "[3]", "value": "-14.5% (inactive)"},
      {"measurement": "Potency", "setting": "[5]", "value": "inactive"},
      {"measurement": "outcome", "setting": "[10]", "value": "inactive"},
      {"measurement": "outcome", "setting": "[9]", "value": "inactive"},
      {"measurement": "outcome", "setting": "[4]", "value": "inactive"}
    ]}
  ]
}
